# The list is not random: actives were taken first. Their share in the collection is about 31%.
# CYP2C19 act = activators of human cytochrome P450 2C19. 96,000 tested, under 10 active. AID 1025. recombinant CYP2C19, luciferin-H EGE luminescence; hits give high values; 0 = fully inhibited enzyme, 1 = untreated enzyme. activation factor at 5 µM;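 active = activation factor of at least 2 at 5 µM in the primary screen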
# CYP2C9 inhib = inhibitors of human CYP2C9 | P11712 | CYP2C9 Supersomes, luciferin-H conversion, luminescence | inhibition, % at 5 µM | 20% of 96,000 active;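 active = blocking of liver enzyme CYP2C9 beyond about 50% at 5 µM, limit read from the data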
# Target sequence (P11712 whole entry, looked up): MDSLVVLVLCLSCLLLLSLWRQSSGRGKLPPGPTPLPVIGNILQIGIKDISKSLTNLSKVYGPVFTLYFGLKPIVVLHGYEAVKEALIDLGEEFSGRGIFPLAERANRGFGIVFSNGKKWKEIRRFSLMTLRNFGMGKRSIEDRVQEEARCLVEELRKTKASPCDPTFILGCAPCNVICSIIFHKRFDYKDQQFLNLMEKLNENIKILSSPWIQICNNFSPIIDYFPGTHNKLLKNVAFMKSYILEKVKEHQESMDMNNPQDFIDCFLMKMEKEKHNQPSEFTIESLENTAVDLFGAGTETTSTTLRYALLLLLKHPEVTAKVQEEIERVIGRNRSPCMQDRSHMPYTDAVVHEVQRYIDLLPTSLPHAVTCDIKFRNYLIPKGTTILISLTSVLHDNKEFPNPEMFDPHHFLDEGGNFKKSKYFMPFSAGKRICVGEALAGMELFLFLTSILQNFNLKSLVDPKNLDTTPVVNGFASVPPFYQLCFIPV
# CYP2C19 inhib = human CYP2C19 inhibition | P33261 | CYP2C19 Supersomes, luciferin-H EGE luminescence, 30 min | inhibition, % at 5 µM | 21% of 96,000 active | AID 778;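 active = CYP2C19 inhibition above a set limit at 5 µM in the primary screen, cut at about 50% in these data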
# CYP2C9 act = increases human cytochrome P450 2C9 activity. recombinant CYP2C9, luciferin-H conversion, luminescence; hits give high values; factor 1 = untreated enzyme, 0 = blocked. activation factor at 5 µM. 1.4% of 96,000 active;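 active = activation factor of 2 or more for CYP2C9 at a 5 µM dose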
# Hits are given with their value; . = inactive.
SMILES,CYP2C19 act,CYP2C9 inhib,CYP2C19 inhib,CYP2C9 act
COc1ccc(C2/C(=C(/O)c3ccccc3)C(=O)C(=O)N2CC(C)O)c(OC)c1 (stereo unspecified),.,.,.,.
CCOCCCn1c(=S)[nH]c2cc(C(=O)N3CCOCC3)ccc2c1=O,.,.,.,.
CCCNS(=O)(=O)c1ccc(CCC(=O)N2CCOCC2)cc1,.,.,.,.
CCCNC(=O)C1CCN(c2nc(C)cc(C)n2)CC1,.,.,.,.
Cc1cccc(NC(=O)C23CCC(C)(/C(=N/O)C2)C3(C)C)c1 (stereo unspecified),.,.,.,.
CCOC(=O)c1cc(-c2cc3ccccc3o2)n[nH]1,.,.,.,.
CC1(C)CC(=O)CC(=Nc2ccc(C(=O)O)cc2)C1,.,.,.,.
Cc1nc2c(C(=O)NCc3ccccc3)c[nH]n2c(=O)c1Cl,.,53,.,.
CCN(Cc1ccccc1)S(=O)(=O)c1ccc(C(=O)Nc2nnc(-c3ccccc3OC)o2)cc1,.,70,.,.
CCOC(=O)c1sc(NC(=O)CSc2nnc(Cc3ccccc3)o2)c(C(=O)OCC)c1C,.,78,54,.
CCOC(=O)c1nnc(-c2ccccc2)nc1Sc1ccccc1Cl,.,54,.,.
CCc1ccc(S(=O)(=O)NCc2csc(-c3ccccc3)n2)s1,.,76.2,.,.
COCCNC(=O)C1CC(c2cccc([N+](=O)[O-])c2)=NO1 (stereo unspecified),.,.,.,.
CCOc1ccc(CCNC(=O)COC(=O)c2cccnc2OCC)cc1OCC,.,87,77,.
Nc1nnc(SCCOc2cccc(Br)c2)s1,.,.,92,.
CN1C(=O)c2ccccc2Sc2ccc(NC(=O)NC3CC3)cc21,.,.,.,.
COc1cccc(NC(=O)CSc2nc(N)cc(N)n2)c1,.,.,.,.
O=S(=O)(NCc1csc(-c2cccnc2)n1)c1ccc(Cl)s1,.,62.4,75.9,.
COc1ccc(CN2CCn3ncc(C(=O)Nc4cccc(C)c4)c3C2=O)cc1,.,.,.,.
CCc1cc2c(=O)n(CC)c(SC(C)C(=O)Nc3c(C)n(C)n(-c4ccccc4)c3=O)nc2s1 (stereo unspecified),.,.,.,.
CCC(C)NC(=O)Cn1nc([N+](=O)[O-])c(Cl)c1C (stereo unspecified),.,.,.,.
CC(=O)Oc1ccc(OC(C)=O)c(SCCCCCN2CCOCC2)c1,.,.,.,.
COc1ccc(C(c2nnnn2Cc2ccc(F)cc2)N2CCN(c3ccccc3)CC2)cc1 (stereo unspecified),.,.,.,.
Cc1ccc(N(CC(=O)Nc2ccc(F)cc2)S(=O)(=O)N2CCCC2)cc1,.,62.1,.,.
CC1=CC(C)(C)N2C(=O)C3(C(C#N)=C(N)OC4=C3C(=O)CC(C)(C)C4)c3c(C)c(C)cc1c32 (stereo unspecified),.,.,.,.
SMILES,CYP2C19 act,CYP2C9 inhib,CYP2C19 inhib,CYP2C9 act
CCn1c(=O)cc(OCC(=O)Nc2ccccc2N2CCN(C)CC2)c2ccccc21,.,.,.,.
COc1ccc(C2CC(c3c(-c4ccccc4)c4cc(Cl)ccc4[nH]c3=O)=NN2S(C)(=O)=O)cc1OC (stereo unspecified),.,.,.,.
O=C(CCNS(=O)(=O)c1ccc(Br)s1)Nc1ccc(Cl)cc1,.,.,.,2
COc1ccc(N(Cc2ccco2)C(=O)c2ccccc2F)cc1OC,.,80,71,.
CC(C)c1ccc(S(=O)(=O)N2CCN(CCC(=O)Nc3ccc(N(C)C)cc3)CC2)cc1,.,.,.,.
CCn1c(N2CCN(S(=O)(=O)c3ccccc3C(F)(F)F)CC2)nc2ccccc21,.,.,69,.
Cc1cnc(NC(=O)CSc2nnc(Cc3ccccc3)o2)s1,.,.,.,.
CCN(CCCNS(=O)(=O)c1ccc2c(c1)CCN2C(C)=O)c1cccc(C)c1,.,.,62,.
CCCOC(=O)c1ccc(Oc2c(-c3ccc(OCC)cc3O)n[nH]c2C)cc1,.,98.4,84.1,.
Cn1ncc2c1ncn1nc(CCc3ccccc3)nc21,.,.,.,.
CCOC(=O)C1CCN(S(=O)(=O)Cc2ccccc2)C1=O (stereo unspecified),.,.,77.0,.
CC(NCc1ccc2c(c1)OCO2)C(=O)NC1CCCc2ccccc21 (stereo unspecified),.,.,.,.
CC(OC(=O)c1cc(=O)[nH]c2ccccc12)c1ccccc1 (stereo unspecified),.,54,.,.
COc1cc(C2/C(=C(\O)c3ccc4c(c3)CC(C)O4)C(=O)C(=O)N2CCCn2ccnc2)ccc1O (stereo unspecified),.,.,.,.
O=C(NCCCn1ccnc1)c1cn(Cc2ccc(F)cc2)nn1,.,60,94,.
CCOC(=O)/C(C#N)=C\c1ccc(OCC(=O)Nc2ccc(C)cc2C)c(OC)c1,.,.,77.5,.
CC1CCCCN1CCNC(=O)C1CCN(S(=O)(=O)N2CCCCC2)CC1 (stereo unspecified),.,.,.,.
CCC(Sc1nnc(C)s1)C(=O)Nc1nccs1 (stereo unspecified),.,.,.,.
Cc1nc2c3cnn(-c4ccc(C)c(C)c4)c3ncn2n1,.,.,.,.
CCn1c(SCC(=O)Nc2ccc(S(N)(=O)=O)cc2)nnc1-c1cccc(OC)c1,.,.,.,.
COc1cccc(C2C(C(=O)OCc3ccccc3)=C(C)Nc3ncnn32)c1OC (stereo unspecified),.,.,64,.
Cn1cccc1Cc1nnc(SCC(=O)NCc2ccco2)n1CCc1ccccc1,.,.,57.8,.
O=C(Nc1ccc2c(c1)OCCO2)C1CCCN(S(=O)(=O)c2cccnc2)C1 (stereo unspecified),.,.,.,.
CCc1ccc(S(=O)(=O)NCCc2csc(-c3cccnc3)n2)s1,.,89.4,94.2,.
CCOC(=O)Cc1cnc(NC(=O)Cn2nnc(-c3ccc(OCC)cc3)n2)s1,.,85.0,66.2,.
SMILES,CYP2C19 act,CYP2C9 inhib,CYP2C19 inhib,CYP2C9 act
Clc1ccc(Cc2noc(-c3cccs3)n2)cc1,.,.,.,.
COc1ccc(CNC(=O)C2CC(c3ccccc3[N+](=O)[O-])=NO2)cc1 (stereo unspecified),.,.,50.3,.
CCCS(=O)(=O)N1CCCC(C(=O)N2CCN(c3ccccn3)CC2)C1 (stereo unspecified),.,.,.,.
Cc1cc(C)n2ncc(C(=O)NCCc3ccccc3)c2n1,.,.,.,.
Nc1c(Nc2ccccc2)c2ccccc2oc1=O,.,80,95,.
CCOc1ccc2nc(SCC(=O)NC(=O)NCc3ccco3)[nH]c2c1,.,.,.,.
CCOC(=O)c1cnn(-c2nc(CC)nc3sc4c(c23)CCC4)c1N,.,.,.,.
CN(CCCNC(=O)C1CCN(S(=O)(=O)N2CCC3(CC2)OCCO3)CC1)Cc1ccccc1,.,.,.,.
O=C(COC(=O)c1ccccc1NC(=O)c1ccco1)Nc1ccc2c(c1)OCO2,.,58,.,.
CCOC(=O)C(NC(=O)CCC(=O)Nc1ccc(S(N)(=O)=O)cc1)C(O)c1ccccc1 (stereo unspecified),.,.,.,.
Cc1cc2cc(CN(C(=O)C3CC3)C3CCCC3)c3nnnn3c2cc1C,.,71.6,95.6,.
CCCCCCn1c(-c2ccco2)nc2oc3cc(OC)ccc3c(=O)c2c1=O,.,90,93,.
CCn1c(SCC(=O)Nc2cc(C)on2)nnc1-c1ccco1,.,.,53,.
COC(=O)CN1C(=O)Nc2ccc(Br)cc2C1c1ccccc1Cl (stereo unspecified),.,.,.,.
COc1ccc(OC)c(-n2c(SCC(N)=O)nnc2-c2c[nH]c3ccccc23)c1,.,58,.,.
Cc1ccc(Cn2ncc3c(N4CCN(Cc5ccc(Cl)cc5)CC4)ncnc32)cc1,.,.,.,.
CC(C)OC(=O)CCCCCN1C(=O)CSC1=S,.,91.0,99.3,.

# Assay outcomes from PubChem BioAssay.
